# Biological target: CSGALNACT1
# Test: pooled miR-30 sensor sort-seq; sequence = guide strand
# Conditions: shRNA
# Also: reference of the scale not given here.
row,Sequence,sensor-assay potency score (higher = more potent)
1,TTAAATTTCATAAACTACCAGT,-0.16
2,ATATTGATGAAGTCTGACCGAT,-0.598
3,TTGCTGTGGAGATACTTGCGAT,-1.14
4,TTGATGTCCAGATCAAACCCAC,-0.21
5,TTAAACAATGAGTTTACTGTGA,-0.267
6,TATTAGTACAAACCATTCCTTC,-0.885
7,TATTGATGAAGTCTGACCGATA,-0.823
8,TAATTCAGTTACTTCCACCTGG,0.629
9,TTAGCTGTGCAATACCACCTTC,-0.0505

# Biological target: CSTF3
# Test: as above
# Conditions: shRNA
row,Sequence,sensor-assay potency score (higher = more potent)
1,TAAATCAATGTGCAAAACCTTC,-1.01
2,TTGAATGCTGTAAACCGTCTTT,-0.262
3,TCGGATTAACACAACCTCGTTG,-0.511
4,TTCCATTCCAATTTTATCCAGT,-0.0677
5,TACTGCATTACTTTCCACGGGG,0.0681
6,TTTCTTTGTAACTTGGTAGTTT,-0.139
7,TTATTCTTTGATTTTCTGCATA,-0.891
8,TTGTTTTTTCTCAAGAACCATG,-1.15
9,TTTGGTATCTTGCATCTTCGGA,-0.026
10,TAGCTGCTAGCTTAGCACGGGA,-0.406
11,TTCTGGTATCTTCTCTTGCTTT,-0.975
12,TTTGCTTAGAGCATAGGTCTGT,0.755
13,TTGGTATCTTGCATCTTCGGAA,-0.546
14,TATAGAAGGAGCTACAACTGGG,0.225
15,TTTAGCTAAATGAATATTGATA,-0.643
16,TTGATCATCGGATTAACACAAC,-0.951
17,TAGAGCATAGGTCTGTTCCGTA,0.181
18,TTCATCTGAATCCTCGTTGGGC,0.448
19,TTTTCTATCCACTTCATCTTTC,-0.135
20,TTTGTCTATAGGTTGATTCTGT,-0.133
21,TACTTGTTATAGTCTCTCCAGA,-0.878
22,TTCTTCTTCAATAAAGTGCTTA,-0.0244
23,TGAACTTGTATCTATCTACTAG,-0.0129
24,TTTGTTTCCAAGAACCTTGTAA,0.432

# Biological target: CT47A1
# Test: as above
# Conditions: shRNA
row,Sequence,sensor-assay potency score (higher = more potent)
1,TTGACGGTTCTCTATGAGGATG,-1.48
2,TGTTTTCTGCATCCTTCTCTTT,-1.05
3,TTCTTCACCTTGTTTTCTGCAT,-0.231
4,TATGAGGATGTGGTCGTTGTGA,-0.634
5,TTGTTTTCTGCATCCTTCTCTT,-0.0876
6,TTTAGTGACTTCCTCTGGGGCC,-0.087
